Experimental data from PubChem BioAssay AID504908 (NMMLSC, 2011).
Values joined by “and” are separate entries in the source; they are usually repeats but may differ in a detail not shown here. Equal entries are not always repeated. Screen size: about 1,300 compounds; about 25 (2%) were called active. Not all results are given here. A number with no mark means an inactive call.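 How the source made its calls: active means inhibition above a set limit, roughly 3 SD of non-fluorescent compound noise (cut at about 38% in these data); inactive means inhibition at or below that limit.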

target: AP-2 complex subunit beta (Homo sapiens) (UniProt P63010); test: beta-arrestin/AP2 interaction blockers, retest – biochemical, cherry pick 1, flow cytometry beads, confirmation (AID 504908); details: GST-AP2 beads, FITC arrestin peptide binding, at 10 µM, active compounds read high, GST-fused beta2-adaptin appendage, R879A mutant;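 further: loss of bead fluorescence from 50 nM FITC arrestin peptide bound to appendage; 0% = negative control wells and 100% = excess unlabelled arrestin peptide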
Sequence (P63010 whole entry, looked up, the tested form may be a part, one chain of several): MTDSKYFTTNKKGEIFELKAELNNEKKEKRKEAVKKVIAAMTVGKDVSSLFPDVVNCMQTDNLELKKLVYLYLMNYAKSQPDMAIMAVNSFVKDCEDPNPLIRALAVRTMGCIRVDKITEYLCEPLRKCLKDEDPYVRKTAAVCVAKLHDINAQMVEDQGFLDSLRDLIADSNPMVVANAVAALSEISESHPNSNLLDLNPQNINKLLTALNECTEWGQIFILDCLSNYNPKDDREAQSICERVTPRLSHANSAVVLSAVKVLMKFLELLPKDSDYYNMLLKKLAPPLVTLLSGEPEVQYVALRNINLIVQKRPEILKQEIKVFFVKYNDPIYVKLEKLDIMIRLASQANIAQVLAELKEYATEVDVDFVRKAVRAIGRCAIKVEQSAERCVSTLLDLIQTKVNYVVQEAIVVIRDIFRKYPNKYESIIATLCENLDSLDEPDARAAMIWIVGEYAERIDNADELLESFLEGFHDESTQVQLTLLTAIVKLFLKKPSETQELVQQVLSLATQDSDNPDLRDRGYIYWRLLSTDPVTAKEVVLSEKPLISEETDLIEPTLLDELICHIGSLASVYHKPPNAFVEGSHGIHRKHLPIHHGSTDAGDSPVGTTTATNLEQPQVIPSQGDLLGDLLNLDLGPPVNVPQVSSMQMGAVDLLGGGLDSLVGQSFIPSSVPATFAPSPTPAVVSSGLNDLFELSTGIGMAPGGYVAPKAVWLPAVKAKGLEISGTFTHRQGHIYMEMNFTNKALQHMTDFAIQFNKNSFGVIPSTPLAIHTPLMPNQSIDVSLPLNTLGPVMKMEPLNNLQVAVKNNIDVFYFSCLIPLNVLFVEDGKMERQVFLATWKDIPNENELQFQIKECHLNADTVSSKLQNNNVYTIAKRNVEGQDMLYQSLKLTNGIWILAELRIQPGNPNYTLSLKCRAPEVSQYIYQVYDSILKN

Row | SMILES | inhibition
1 | CN(C(=O)COC(=O)c1cc(=O)[nH]c2ccccc12)C1CCCCC1 | -1.7%
2 | Cc1ccc(CN2C(=O)CCC2C(=O)NCCCN2CCCCC2C)cc1 (centres undefined) | 10.8%
3 | CC(NC(=O)c1cc2cc(Cl)ccc2oc1=N)c1ccccc1 (centres undefined) | -6.34%
4 | COC(=O)c1cc(NC(=O)c2nn(C)c(=O)c3ccccc23)cc(C(=O)OC)c1 | -5.22%
5 | COc1ccc(CCNc2ncnc3c2nnn3Cc2ccccc2)cc1 | -10.5%
6 | CCn1c(=O)n(CC)c2cc(N3CCCC3)c(NC(=O)c3ccccc3Br)cc21 | -0.2%
7 | CC(NCCc1ccc(S(N)(=O)=O)cc1)C(=O)NCc1ccccc1 (centres undefined) | 5.93%
8 | O=C(C1CCCO1)N1CCN(S(=O)(=O)c2ccc(Br)cc2)CC1 (centres undefined) | -1.61%
9 | Cc1ccc(CNC(=O)C2CC(=O)N(C3CCCCCCC3)C2)cc1 (centres undefined) | -8.23%
10 | Cc1ccc(S(=O)(=O)N2CCCCC2)cc1NC(=O)c1cccnc1 | -9.09%
11 | NC(=O)C1CCN(C(=O)CC2C(=O)NCCN2Cc2cccc(Oc3ccccc3)c2)CC1 (centres undefined) | 0.55%
12 | CCCc1ccc(-c2csc(NC(=O)Cc3cccs3)n2)cc1 | 8.55%
13 | Cc1cccc(Nc2ccccc2C(=O)NCc2ccco2)c1C | 6.33%
14 | Cc1ccc(S(=O)(=O)N2CCN(C(=O)c3ccccc3-c3nc4ccccc4s3)CC2)c(C)c1 | 15.9%
15 | COc1cc2c(cc1NC(=O)COC(=O)/C=C/c1ccccc1)oc1ccccc12 | -9.67%
16 | Cc1ccc(Nc2ccc(C(N)=O)cc2[N+](=O)[O-])cc1 | -3.07%
17 | CC(C)C[C@H](NC(=O)N1CCn2c1nc1ccccc12)C(=O)NC1CC1 | 9.68%
18 | Cc1ccc(C)c(NC(=S)NNC(=S)Nc2ccc(C(C)C)cc2)c1 | -5%
19 | Cc1cccc(C)c1NC(=O)C(Cl)C(=O)c1ccccc1 (centres undefined) | 8.36%
20 | CC(C)c1nnc(NC(=O)CCC(=O)N2CCN(c3cccc(Cl)c3)CC2)s1 | 1.25%
21 | Cc1cccc(NC(=S)NC(=O)c2ccc(Br)o2)c1 | -4.95%
22 | CC(=O)NCCNC(=O)c1cc(-c2cccc3ccccc23)nc2ccccc12 | -1.13%
23 | CCOC(=O)N1CCN(C(=O)CNC(=O)Cc2ccc(Cl)cc2)CC1 | -12.2%
24 | Brc1ccccc1C1Nc2cccc3cccc(c23)N1 | 14.3%
25 | O=C(NCc1ccco1)c1ccc(CS(=O)(=O)Cc2ccc(F)cc2)o1 | 3.68%
26 | CCOc1ccc(C(=O)NC2CCN(CC(=O)NCc3cccs3)CC2)cc1 | -3.4%
27 | Cc1ccc(S(=O)(=O)/N=C(/Nc2ccccn2)c2ccc(Cl)cc2)cc1 | 13.7%

Row | SMILES | inhibition
28 | CC(Oc1ccccc1)C(=O)NN1Cc2ccccc2C1=N (centres undefined) | -3.2%
29 | Cn1c(=O)c([N+](=O)[O-])c(Oc2ccccc2)c2ccccc21 | 2.7%
30 | CCC(C(=O)OC)n1cnc2c(oc3ccccc32)c1=O (centres undefined) | -3.46%
31 | CN(C)c1ccc(NC(=O)c2ccncc2)c2ccccc12 | -3.42%
32 | COc1ccc(/C=C2\SC(=S)N(CCC(=O)Nc3ccccn3)C2=O)cc1OC | 17.1%
33 | CCC(=O)Nc1nc2ccccc2n1Cc1ccccc1C | -4.23%
34 | O=C(NCC1(N2CCCCC2)CCCCC1)c1cccc(S(=O)(=O)Nc2ccccc2Cl)c1 | -1.26%
35 | COC(=O)C1CC2=C(CC(C)(C)CC2=O)N(c2ccccc2)C1=O (centres undefined) | -13.1%
36 | CN1C(=O)/C(=C/c2ccco2)SC1=Nc1cccc(C(=O)O)c1 | 9.02%
37 | Cc1cc(C(=O)Nc2ccc(C)c(S(=O)(=O)N3CCOCC3)c2)c2ccccc2n1 | 7.91%
38 | COc1cccc(-n2c(SCC(=O)c3c[nH]c4ccccc34)nc3ccccc3c2=O)c1 | 11.3%
39 | Cc1cc(C)cc(Oc2nc3c(C)cccn3c(=O)c2/C=C(\C#N)C(=O)NC2CCS(=O)(=O)C2)c1 (centres undefined) | 7.24%
40 | Cc1ccc(C2(C)NC(=O)N(CC(=O)Nc3ccccc3C(=O)N3CCCCC3)C2=O)cc1 (centres undefined) | 0.91%
41 | Cc1cc(C(=O)OCC(=O)c2c(N)n(C)c(=O)n(C)c2=O)c(C)o1 | -0.6% and 1.98%
42 | NS(=O)(=O)c1ccc2nc(NC(=O)C3=COCCO3)sc2c1 | 3.87%
43 | C/C(=N\Nc1ccc([N+](=O)[O-])cc1)c1ccc(-n2nncc2C(C)(C)C)cc1 | -0.82%
44 | COc1cc2c(cc1OC)CN(C(=O)c1cc(=O)c3ccccc3o1)CC2 | -9.22%
45 | Cc1ccc(OCCCCc2c(C)n[nH]c2C)cc1 | 4.8%
46 | COCCNC(=O)Nc1ccc2nc(-c3ccco3)c(-c3ccco3)nc2c1 | 34%
47 | Cc1ccc(OCCCC(=O)Nc2ccc3c(c2)OCCO3)cc1 | -5.58%
48 | Cc1ccc(Cl)cc1-c1ccc(/C=N/n2cnnc2)o1 | -9.15%
49 | CC(C)(C)c1ccc(C(=O)NCCn2c(N)c(C#N)c3nc4ccccc4nc32)cc1 | 6.81%
50 | Cn1c(=O)c2c(nc(N/N=C/c3cccs3)n2Cc2ccc(Br)cc2)n(C)c1=O | 1.14%
51 | CC(CN1CCCCC1)OC(=O)c1ccccc1Cl (centres undefined) | 7.67%
52 | CCOc1ccc(-c2nnc(-c3ccco3)o2)cc1 | 11.9%
53 | O=c1[nH]c2ccccc2n2c(-c3ccccc3)nnc12 | 20.4%
54 | O=C(c1ccc(S(=O)(=O)NCc2ccco2)cc1)N1CCN(c2ccccc2)CC1 | 1.61%
